Sampled rows, rich in hits. Any-hit rate of the full collection: about 7.7%.
RE007 growth inh: less growth of the S. pombe RE007 Vpr strain; S. pombe RE007 Vpr strain, BacTiter-Glo ATP luminescence, 24 h; 360,000 compounds, 0.21% hits; Potency, µM (titrated, usually from 92.2 µM), inactives show at the top dose activity change, negative = less growth, actives largely listed as inhibitors; active means well fitted falling curve with a large enough effect; inconclusive means small, poorly fitted or top-dose-only effect; inactive means no such curve, though single readings can be large or run the other way; further: potency means the concentration at half of the fitted maximal effect; nearly all actives have a fitted effect of over 50% in size
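Fission yeast RE007 carrying one integrated HIV-1 vpr copy, seeded at OD 0.01 in PMG+AL medium with 23 nL pinned compound. Grown 24 h at 30 degrees; viability read by BacTiter-Glo luminescence after 5 min.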
FBPA Giardia inh: inhibitors of Giardia lamblia fructose-1,6-bisphosphate aldolase. A8B2U2. purified Giardia FBPA. Potency, µM (highest dose often 59.6 µM), without a hit: at the top dose activity, negative = inhibition, usual class: inhibitors. 290,000 compounds, 0.71% hits. AID 2451; further: potency means the concentration at half of the fitted maximal effect; nearly all actives have a fitted effect of over 55% in size
Target sequence (A8B2U2 whole entry, looked up): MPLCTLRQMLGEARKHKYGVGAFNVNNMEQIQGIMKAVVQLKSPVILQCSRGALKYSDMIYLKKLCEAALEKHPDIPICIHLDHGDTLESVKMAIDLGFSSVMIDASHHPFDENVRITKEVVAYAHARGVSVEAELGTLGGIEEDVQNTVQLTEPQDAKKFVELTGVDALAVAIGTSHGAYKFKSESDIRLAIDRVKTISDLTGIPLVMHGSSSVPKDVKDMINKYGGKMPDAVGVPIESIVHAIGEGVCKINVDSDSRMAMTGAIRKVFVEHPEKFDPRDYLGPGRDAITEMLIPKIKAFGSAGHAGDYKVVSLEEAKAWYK
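Giardia FBPA (40 nM reagent) was preincubated 10 min at RT with compound (up to 57.5 uM final), then substrate plus GAPDH/TPI/NAD/arsenate coupling system with diaphorase/resazurin was added; resorufin fluorescence (525/598 nm) was read after 20 min.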
Sm TGR block: inhibitors of Schistosoma mansoni thioredoxin glutathione reductase. Potency, µM (highest dose often 114 µM), for inactives: top-dose activity change, negative = inhibition, most hits filed as inhibitors. purified TGR, DTNB reduction, TNB absorbance 405 nm. Q962Y6. 360,000 compounds, 3% hits; further: potency means the concentration at half of the fitted maximal effect; nearly all actives have a fitted effect of over 60% in size
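Kinetic colorimetric format: TGR-catalysed, NADPH-driven DTNB reduction monitored via TNB absorbance. Enzyme dispensed at 20 nM; compound exposure 15 min at room temperature before reaction start.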
HCMV inh: blocks human cytomegalovirus replication; HFF cells, HCMV-luciferase reporter, 72 h; active compounds read low; activity change, negative = inhibition, % at 57.5 µM; AID 1259415; 410,000 compounds, 4.5% hits; in the data active means activity change below about -60%; inconclusive means no clear call, values can overlap the other calls; inactive means above about -39%
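Cell-based, HFFs, 1000 cells/well, 16 h 37C; cpds in DMSO + HCMV-luc, MOI 1 PFU/cell; 72 h 37C; OneGlo luminescence after 5 min RT; norm. to buffer vs Salinomycin 10uM.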
TbPYK inhibitor: blocks Trypanosoma brucei pyruvate kinase; Q57TT1; TbPYK enzyme, Kinase-Glo Plus ATP luminescence, 45 min; Potency, µM (series often up to 76.8 µM), for inactives: at the top dose activity, negative = inhibition, usual class: inhibitors; 410,000 compounds, 0.12% hits; further: potency means the concentration at half of the fitted maximal effect; nearly all actives have a fitted effect of over 50% in size
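Activity of T. brucei pyruvate kinase was followed by Kinase-Glo Plus luminescence after the enzyme reacted 45 min at room temperature with 130 uM ADP (final) and substrate. Test compounds were added before ADP at multiple concentrations.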
FMDV antiviral: blocks foot and mouth disease virus; FMDV antiviral cell-based qHTS; Potency, µM (series often up to 57.9 µM), without a hit: top-dose activity change, negative = inhibition, actives largely listed as inhibitors; 410,000 compounds, 1.2% hits; calls by dose curve; tested in HEK293T cells; further: read-out not given here; potency means the concentration at half of the fitted maximal effect; nearly all actives have a fitted effect of over 45% in size
The depositor's hits bear a star; ? = inconclusive; / = no result shown; + = active, no number; ! = not active in a repeat; [ ] = remark or other dose. Unless noted, the call rests on the fitted dose curve; in most records, active means well fitted curve in the direction sought with a large enough effect; inconclusive means small, poorly fitted or top-dose-only effect, or another doubt; inactive means no such curve, though single readings can be large; an effect the other way counts as inactive or inconclusive. On the % scale 0 is the no-effect control and ±100 the full control effect.

SMILES	RE007 growth inh	FBPA Giardia inh	Sm TGR block	HCMV inh	TbPYK inhibitor	FMDV antiviral
COc1ccc(N/C=C/C(=O)c2cc(OC)c(OC)c(OC)c2)cc1	6.5%	11.2%	4.7%	-80.1*	-7.2%	12.8%
O=C1NC(=S)N(c2ccc(F)cc2)C(=O)/C1=C/c1ccco1	/	?	31.6µM*	/	/	/
COc1ccc(CNC(=O)Cc2nn(C)c(=O)c3ccccc23)cc1	-0.4%	-5.5%	14.4%	?	-1.4%	15.8µM*
N/C(COc1cc(Cl)cc(Cl)c1)=N\O	0.5%	0.0%	3.8%	-64.9*	-22.9%	-11.3%
CC1CC2(CCCC2)Nc2ccc(F)cc21 (stereo not given)	7.3%	?	39.8µM*	?	3.3%	-11.5%
Cc1nn(CCC(=O)Nc2cc(F)ccc2F)c(=O)c2nn(-c3ccccc3)c(C)c12	/	/	-0.3%	-35.8	3.1%	?
Cc1cc(=O)n(CCO)c(O)c1C#N	9.1%	?	-35.0%	57.1	-7.1%	14.0%
Cc1n[nH]c(=O)c2c(NC(=O)CSc3nc4ccccc4c(=O)n3CCCO)oc(C)c12	-2.9%	/	0.0%	-86.7*	-5.7%	-18.7%
COc1cc(=O)n2c(c1C(=O)NC(C)c1ccco1)CCN(Cc1cc3ccccc3o1)CC2 (stereo not given)	/	/	/	/	/	0.8%
Oc1ccc2ccccc2c1N=Nc1ccc(F)cc1	-13.7%	0.0%	-2.5%	33.5	1.3%	2.6%
COc1ccc(OC)c(N/C=C/C(=O)c2ccccc2)c1	-15.5%	-0.5%	-24.3%	-77.6*	?	6.31µM*
Cc1ccc(-n2nc3c(N4CCC(C(=O)NCc5cccc(F)c5)CC4)nnc(C)c3c2C)cc1	11.6%	/	-29.1%	/	13.3%	?
COc1ccc(CNC(=O)c2sc3nc[nH]c(=O)c3c2C)cc1	/	/	-0.8%	-11.3	-3.7%	-21.0%
COc1ccc(Cl)cc1NC(=O)C(C)N(C)Cc1ccc(C(F)(F)F)cc1 (stereo not given)	24.8%	-0.8%	?	-87.4*	-13.4%	?
Cc1ccccc1N1C(=O)c2sc3nc4c(c(=O)n3c2C1=O)CCC4	3.5%	-18.0%	?	/	?	-27.8%
CCN(Cc1ccccc1)Cc1c(O)ccc2oc(C)c(C(=O)Nc3ccccc3C)c12	/	/	-35.1%	?	-7.6%	-20.1%
O=C1/C(=C/c2cccs2)SC(=S)N1CC(=O)N1CCCCC1CCO (stereo not given)	-14.3%	/	-1.3%	-82.8*	-11.3%	11.8%
Cc1ccc(NC(=O)c2ccc(CN3CC(=O)N4CCCCC4C3=O)cc2)cc1 (stereo not given)	/	/	0.4%	22.8	1.7%	10.8%
Nc1ncnc2c1ncn2[C@@H]1O[C@@H](CO)[C@H](O)[C@H]1O	/	-1.5%[21.7 µM]	/	/	/	/
CCN(CC)C(=O)c1ccc2nc3ccccc3nc2c1	-13.9%	-5.4%	8.2%	-95.0*	-1.5%	45.1%
CN(Cc1cccs1)C(=O)c1ccc(S(=O)(=O)N2CCCCC2)cc1	-6.2%	4.0%	11.1%	0.0	3.5%	-16.3%
COc1ccc(CN(C)c2ccc(-c3nc(-c4ccc(OC)c(OC)c4)no3)cc2[N+](=O)[O-])cc1	/	/	-12.9%	3.8	-4.4%	-12.2%
COc1ccc(OC)c(N2C(=O)CC(=O)NC2=O)c1	9.4%	-16.7%	0.9%	?	3.8%	-15.8%
Cc1c(OCC(=O)NCCCN2CCCC2=O)ccc2c3c(c(=O)oc12)CCCC3	-5.8%	/	-23.4%	+	-12.4%	-22.5%
COCCn1c(Cc2ccccc2)nnc1SCC(=O)Nc1oc(C)c2c(C)n[nH]c(=O)c12	-6.5%	/	50.1µM*	-16.9	-5.1%	-17.5%
SMILES	RE007 growth inh	FBPA Giardia inh	Sm TGR block	HCMV inh	TbPYK inhibitor	FMDV antiviral
CCN1C(C(=O)c2ccccc2)=C(OC(=O)COc2ccc(OC)cc2)c2ccccc2S1(=O)=O	/	/	11.2µM*	?	-5.4%	-11.1%
CCCC(=O)c1ccc(CP(=O)(OCC)OCC)o1	2.3%	2.0%	12.6µM*	37.0	-1.0%	-27.4%
CC[C@@]1(c2ccccc2)NC(=O)N(C)C1=O	/	/	/	/	2.8%	/
CCCc1ccc(-c2cc(C(=O)NCCc3ccc(S(N)(=O)=O)cc3)c3ccccc3n2)cc1	6.3%	-5.5%	-22.3%	62.8	-4.7%	27.3%
Cc1nncn1-c1ccc(C(=O)Nc2cc(F)ccc2F)cc1	/	/	5.1%	16.7	1.4%	-12.6%
O=C(Nc1cccc(/C=C/c2nc3ccccc3c(=O)[nH]2)c1)c1ccccc1Cl	-7.9%	2.5%	1.5%	39.7	-4.1%	11.6%
COc1ccc(OC)c(C(=O)CSc2ncc3c(n2)-c2ccccc2N(Cc2ccccc2C)S3(=O)=O)c1	/	/	-1.9%	18.4	-3.6%	-1.4%
COc1c(-c2coc3cc4c(cc3c2=O)CC(O)C(C)(C)O4)ccc2c1C=CC(C)(C)O2 (stereo not given)	/	-13.6%	/	/	/	2.24µM*
COc1cccc(-c2nccc(NCc3ccccc3OC)n2)c1	/	-13.8%	/	/	/	-7.4%
CNC(=O)Cn1cc(S(=O)(=O)Cc2ccccc2F)c2ccccc21	/	/	5.9%	0.0	2.9%[15.4 µM]	3.5%
COc1ccc(C(=O)Nc2ccc3c(c2)N(C)C(=O)c2ccccc2S3)cc1OC	/	/	5.4%	-5.7	2.4%	?
Oc1ccc2ccccc2c1CN1CC2CCC(CC2)C1	-19.3%	/	/	8.6	-0.9%	-11.2%
Cc1ccc(-c2nn(-c3ccccc3)cc2C=O)o1	?	-22.6%	12.6µM*	21.4	-5.7%	-13.9%
CCOC(=O)c1nnc(-c2cccs2)nc1Oc1ccc(Cl)cc1	23.2%	-7.2%	-25.3%	34.3	-1.3%	28.2µM*
Cc1cc(C)cc(NC(=S)Nc2ccc(Cl)c(Cl)c2)c1	-13.1%	-19.9%	-7.4%	-68.4*	0.8%	-16.4%
S=C1NCCOc2ccccc21	/	/	/	-4.7	/	/
Cc1ccsc1/C=N\NC(=O)CC(=O)NCc1ccccc1	1.1%	19.9µM*	11.4%	-24.3	-6.1%	8.9%
Cc1nn2c(NCCN3CCOCC3)c3c(nc2c1-c1ccccc1)CCCC3	-20.2%	1.6%	3.6%	?	1.0%	-12.0%
Cn1nc(C(=O)NC2CCC(O)CC2)c2ccccc2c1=O (stereo not given)	0.4%	/	1.2%	-64.5*	-6.6%	-17.0%

Source: PubChem
